PLK1 PBD block = PLK1 (human) polo-box domain binding inhibition; P53350; Plk1 PBD binding of FITC phosphopeptide, fluorescence polarization; Potency, µM, hits mostly inhibitors; hit rate 2.8% among 360,000; AID 720504; note: series mostly up to about 57 µM; nearly all actives have a fitted effect of over 65% in size
Sfp PPTase inh = Sfp phosphopantetheinyl transferase inhibition; Biochemical Sfp PPTase activity, qHTS; Potency, µM, most hits filed as inhibitors; hit rate 3.5% among 310,000;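 note: the enzyme is Sfp with the accession as filed and its product quenches rhodamine fluorescence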
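Reaction rates are the 30-min fluorescence difference (ex 525, em 598 nm) in wells containing 15 nM Sfp, 5 uM rhodamine-CoA and 12.5 uM BHQ-2-YbbR at pH 7.6 with 10 mM MgCl2.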
CCT chaperon mod = modulators of cytosolic chaperonin (CCT/TRiC) activity; purified chaperonin ATPase assay, HTRF ADP detection, 30 min; activity change, % (concentration not given with the values), hits read low; hit rate 0.3% among 360,000; in the data active = activity change below about -30%
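We incubate TRiC, 40 or 20 nM final, with library compounds at 76 uM and 10 uM ATP for 30 min at 37 °C. ADP formed is detected with Transcreener HTRF reagents after 30 min at room temperature.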
MmCpn inh = inhibitors of Methanococcus maripaludis chaperonin TRiC (MmCpn) | purified Mm-Cpn ATPase, ADP Transcreener TR-FRET | Potency, µM (top dose mostly 76.9 µM), most hits filed as inhibitors | hit rate 0.031% among 330,000 | AID 504842; note: nearly all actives have a fitted effect of over 80% in size
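ATPase turnover read by TR-FRET ADP competition (Eu cryptate antibody/ADP-d2, 665/590 nm): 10uM ATP final, 25nM Mm-CPN final, 30 min 37degC after 10-min compound preincubation, pH 7.4 Tris/KCl/MgCl2/DTT buffer.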
VDR inh = inhibitors of human vitamin D receptor | VDR-SRC2-3 peptide fluorescence polarization, 2 h | Potency, µM, most hits filed as inhibitors | hit rate 0.93% among 400,000 | AID 504847
Target sequence (P11473 whole entry, looked up): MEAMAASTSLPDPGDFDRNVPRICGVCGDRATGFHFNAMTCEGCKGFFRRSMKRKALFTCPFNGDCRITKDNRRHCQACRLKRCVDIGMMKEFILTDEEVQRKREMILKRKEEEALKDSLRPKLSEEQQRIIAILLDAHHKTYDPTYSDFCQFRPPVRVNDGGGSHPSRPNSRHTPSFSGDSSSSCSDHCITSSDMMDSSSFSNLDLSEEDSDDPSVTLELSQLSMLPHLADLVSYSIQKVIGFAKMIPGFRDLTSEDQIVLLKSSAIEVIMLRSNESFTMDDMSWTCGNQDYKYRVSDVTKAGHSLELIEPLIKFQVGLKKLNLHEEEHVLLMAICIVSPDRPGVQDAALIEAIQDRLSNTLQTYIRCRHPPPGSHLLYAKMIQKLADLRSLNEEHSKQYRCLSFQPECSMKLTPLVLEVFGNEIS
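Fluorescence polarization assay of small-molecule disruption of VDR binding to coregulator peptide SRC2-3. Compounds and controls pin-transferred, then read after 2 h incubation at ambient room temperature.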
G9a block = inhibitors of human histone lysine methyltransferase G9a; Q96KQ7; G9a H3K9 monomethylation, AlphaScreen, 2 h; Potency, µM (top dose mostly 102 µM), hits mostly inhibitors; hit rate 8.8% among 350,000; AID 504332; note: nearly all actives have a fitted effect of over 75% in size
Target sequence (Q96KQ7 913-1193 limits assumed): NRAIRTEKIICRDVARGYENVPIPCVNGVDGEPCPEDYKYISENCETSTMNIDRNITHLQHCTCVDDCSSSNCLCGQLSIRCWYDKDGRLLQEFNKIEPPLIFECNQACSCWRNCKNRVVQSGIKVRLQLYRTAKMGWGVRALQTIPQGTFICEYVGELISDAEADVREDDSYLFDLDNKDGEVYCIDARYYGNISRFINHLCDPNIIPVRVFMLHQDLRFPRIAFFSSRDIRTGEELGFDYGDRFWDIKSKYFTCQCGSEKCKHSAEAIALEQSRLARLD
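AlphaScreen detection with an anti-monomethyl H3K9 antibody quantified product after a 2 h room-temperature reaction containing 500 nM biotinylated H3K9 peptide, 20 µM SAM and 20 nM enzyme, which had been preincubated 15 min with compound.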
A number is an active result; - = inactive; ? = inconclusive; . = not tested or not shown; ! = not confirmed by another sample; [ ] = another dose, or the depositor's remark. Shown are actives, neighbours in structure and some others; about 10% of the full set was active somewhere. Unless noted, calls come from the whole dose curve; as a rule, active = well fitted curve in the direction sought with a large enough effect; inconclusive = small, poorly fitted or top-dose-only effect, or another doubt; inactive = no such curve, though single readings can be large; an effect the other way counts as inactive or inconclusive.

SMILES	PLK1 PBD block	Sfp PPTase inh	CCT chaperon mod	MmCpn inh	VDR inh	G9a block
CCCC(=O)N1CCc2cc(-c3nc(N)sc3C)ccc21	-	-	-	-	-	40µM
O=C(CN1C(=O)CCSc2ccc(S(=O)(=O)N3CCCC3)cc21)Nc1cccc(F)c1	.	.	.	.	-	-
CCOC(=O)N1CCN(C(=O)c2ccc3c(SCC(=O)O)c4c(nc3c2)CCCC4)CC1	-	-	-	-	-	39.8µM
COc1ccc(N=Cc2ccccc2O)cc1	-	.	-	.	-	.
Cc1ccc(-n2nc3ccc(N)cc3n2)cc1C	-	-	-	-	-	10µM
Cn1cc(-c2cc3n(n2)CCC(=O)N3CCCC(=O)NCc2ccc(F)cc2)c2ccccc21	.	.	.	.	-	-
COCCNC(=O)CSc1nc2nn(-c3ccccc3)c(=O)c-2c2n1CCCCC2	24µM	-	-	-	-	-
Cc1nnc(N2C(=O)C(=O)/C(=C(/O)c3ccc4c(c3)OCCO4)C2c2ccc([N+](=O)[O-])cc2)s1 (stereo not drawn)	.	-	.	-	.	28µM
Cc1ccc(NC(=O)CCN2CCN(C/C=C/c3ccccc3)CC2)cc1C	-	89.1µM	-	-	-	-[2.33 µM]
CC(C(=O)Nc1ccccc1C(=O)N1CCOCC1)N(c1ccccc1)S(C)(=O)=O (stereo not drawn)	27µM	-	-	-	?	-
O=C(O)c1ccccc1SC1CC(=O)N(c2cccc3ccccc23)C1=O (stereo not drawn)	29.9µM	15.8µM	-	-	-	.
c1ccc(N2CCN(Cc3nnc(-c4ccc5c(c4)OCO5)o3)CC2)cc1	.	.	.	.	-	-
CC(=O)O[C@]1(C(C)=O)CC[C@@H]2[C@@H]3C=C(Cl)C4=CC(=O)[C@H]5C[C@@H]5[C@]4(C)[C@H]3CC[C@]21C	.	-	.	.	?	-[21.5 µM]
COc1ccc(Cn2ccnc2SCC(=O)Nc2ccc3c(c2)OCCO3)cc1	.	.	.	.	-	-
O=C(NC1CCCCC1)c1csnn1	-	.	-	.	-	.
O=C(CO/N=C/c1ccc(OC(F)F)cc1)N1CCc2ccccc21	-	-	-	-	-	-
COc1cc2c(=O)c(S(=O)(=O)c3ccccc3)cn(CC(=O)Nc3ccccc3C)c2cc1OC	.	.	.	.	-	-
N/C(=N\OS(=O)(=O)c1ccc2ccccc2c1)c1ccccn1	-	63.1µM	-	-	-	5.01µM
C/C(=N/Nc1nc(-c2ccccc2)cc(-c2ccccc2)n1)c1ccc(N)cc1	.	-	.	-	.	11µM
O=C(CNc1ccc2ccccc2c1)N/N=C/c1ccncc1	?	-	-	-	-	1.41µM
O=C(/C=C/c1ccccc1)OC1CC(O)C2(O)C=CO[C@@H](OC3OC(CO)C(O)C(O)C3O)C12 (stereo partly drawn)	.	-	.	.	-	-[2.33 µM]
Cn1ncc(Cl)c1C(=O)Nc1nc2ccc(Cl)cc2s1	17µM	-	-	-	-	7.9µM
CC1=Nc2ccc(C)cc2/C1=C/c1c(N)n2c(S(=O)(=O)C(C)C)nsc2nc1=O	?	-	-	-	-	50.1µM
CCC(=O)c1ccccc1OCCN1CCN(CC)CC1	-	?	-	-	-	14µM
Cc1c(CN(C)C)c2c(n1Cc1ccccc1)C(=O)c1ccc(Br)cc1-2	-	-	-	-	-	18µM
SMILES	PLK1 PBD block	Sfp PPTase inh	CCT chaperon mod	MmCpn inh	VDR inh	G9a block
O=C1Nc2cc(Br)ccc2C1(O)c1ccccc1O (stereo not drawn)	-	-	-	-	-	-[2.33 µM]
Cc1c(Cl)cccc1NC(=O)CN1C(=O)COc2ccc(S(=O)(=O)Nc3ccccc3)cc21	.	.	.	.	-	-
Cc1nc2ccccc2n1-c1ccccc1	-	-	-	-	-	-
N#Cc1c(C(F)(F)F)cc(-c2ccccc2)nc1SCC(=O)Nc1sc2c(c1C#N)CCC2	29.9µM	-	-	-	-	-[0.501 µM]
O=C(CN(c1ccccc1Cl)S(=O)(=O)c1ccccc1)N/N=C/c1ccccc1C(=O)O	-	-	-	-	-	?
COc1cccc(C(=O)Nc2cccc(C(=O)OCc3cc(=O)n4nc(C5CC5)sc4n3)c2)c1	.	.	.	.	-	-
O=c1cc(CNC2CCCCC2)c2ccccc2[nH]1	-	-	-	-	-	-
COc1ccccc1-c1cc(N)n(S(=O)(=O)c2cccc3nsnc23)n1	-	-	-	-	-	50µM
CCCS(=O)(=O)N1CC(=O)N(c2ccc(Cl)cc2C)C(C)(C(=O)NC2CCCC2)C1 (stereo not drawn)	.	.	.	.	-	-
COc1cccc(N2CCN(C(=O)c3nc(-c4ccc(Cl)cc4)n4c3CCCCC4)CC2)c1	.	.	.	.	-	17.8µM
Cc1cc(/C=C2\SC(=S)NC2=O)c(C)[nH]1	-	-	-	-	-	.
Cc1cccc(NC(=O)c2cc(S(=O)(=O)NCCc3ccccc3)ccc2F)c1C	.	.	.	.	-	-
Cc1sc2ncnc(SCC(=O)NC(=O)c3cccn3C)c2c1C	16.8µM	-	-	-	-	31.6µM
COc1cccc(CNC(=O)C2CCCN(S(=O)(=O)c3cn(C)cn3)C2)c1 (stereo not drawn)	.	.	.	.	-	-[12.7 µM]
O=c1[nH]c(=O)n(C2CC(O)C(CO)O2)cc1C(F)(F)F (stereo not drawn)	.	-	.	.	-	-[2.33 µM]
c1ccc(-c2cnc(CSc3nnc4ccccn34)o2)cc1	-	-	-	-	-	10µM
CN(C)CCNC(=O)/C(=C/c1ccc(-c2ccc(Cl)cc2)o1)NC(=O)c1ccccc1	-	-	-	-	-	?
CC(=O)N1C(=O)/C(=C2\SC(=S)N(NS(=O)(=O)c3ccc(C)cc3)C2=O)c2ccccc21	16.8µM	44.7µM	-	-	-	.
O=C(O)c1cc(-c2ccco2)nc2ccccc12	?	35.5µM	-	-	79.4µM	28.2µM
S=C(NN=C(c1ccccc1)c1ccccn1)N(Cc1ccccn1)Cc1ccccn1	?	.	-	.	-	.
O=S(=O)(NCCc1cn2ccsc2n1)c1ccc(Cl)cc1	.	.	.	.	-	-
COC(=O)C(NNc1ccccc1)(NC(=O)c1ccc(F)cc1)C(F)(F)F (stereo not drawn)	-	-	-	-	-	35µM
CCCOc1ccc(-c2nonc2NC(=O)c2oc3ccc(C)cc3c2C)cc1OCCC	.	.	.	.	-	-
CC1CC(C)CN(C(=O)c2ccncc2)C1 (stereo not drawn)	-	-	-38	-	-	-
COc1cc(-c2ccc(N=Nc3ccc4c(S(=O)(=O)O)cc(S(=O)(=O)O)c(N)c4c3O)c(OC)c2)ccc1N=Nc1ccc2c(S(=O)(=O)O)cc(S(=O)(=O)O)c(N)c2c1O	.	4µM	.	.	?	7.1µM
Oc1cc(O)c2c(c1)O[C@H](c1ccc(O)c(O)c1)[C@@H](O)C2	-	-	-	-	-	28.2µM!
